# Assay outcomes: PubChem, National Center for Advancing Translational Sciences (NCATS)
# The sample as a whole holds a higher share of hits than the screen did.
# Pf Dd2 inh: blocks in vitro growth of P. falciparum Dd2; P. falciparum Dd2 growth, SYBR Green, 72 h; Potency, µM (titrated, usually from 28.9 µM), for the others: at the top dose activity, negative = inhibition, hits mostly inhibitors; 120,000 tested, 4.3% active; AID 1347417; active = well fitted inhibition curve with a large enough effect;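 also: plate controls were DMSO vehicle for no effect and reference drug for full effect; nearly all actives have a fitted effect of over 65% in size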
#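 Infected erythrocytes (Dd2, 0.3% parasitemia, 2.5% hematocrit final) are added to compound in RPMI-1640/Albumax II medium, grown 72 h at 37C in low oxygen, then lysed with saponin/Triton-X containing SYBR Green and read by fluorescence.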
# The depositor's hits bear a star; i = inactive; [ ] = another dose, or the depositor's remark. Potency is read from the fitted curve at half-maximal effect.
SMILES,Pf Dd2 inh
O=C(NC1CC1)c1ccc2nnc(-c3cccnc3)n2c1,24%[44.1 µM]
O=C(O)Cn1ccc2cc(OCC3CCN(C(=O)OC4CCCC4)CC3)cnc21,i
Cc1ccc(Oc2c(C(F)(F)F)oc3c(CN4CCCCC4C)c(O)ccc3c2=O)cc1 (stereo not given),-30%
COc1ccccc1Nc1ncc2c(n1)CN(C(=O)c1ccnn1C)CCN2,3%[44.1 µM]
O=C(COc1ccccc1)NCc1ccc2c(c1)CCN2C(=O)c1ccc(Cl)cc1,62%
COCC(=O)NC[C@@H]1C=C(C)[C@H](Cc2nc3ccc(Cl)cc3[nH]2)C[C@H]1C(C)C,2.5µM*
CC(=O)NC1(C)CCN(Cc2ccc(-c3ccc(N4CCOCC4)cc3)cc2)C1 (stereo not given),-21%[44.1 µM]
O=C1NC2(CCN(Cc3ccc(OC(F)(F)F)cc3)C2)COc2ccccc21 (stereo not given),9%
COCC(=O)N1C[C@@H]2C[C@H]1C(=O)N(Cc1ccc(OC(F)(F)F)cc1)c1ccccc1O2,i
CCCCCCn1c(CNC(=O)c2ccccc2)nc2ccccc21,-20%
CC(C)N1C[C@H](O)C[C@H]1c1nc(-c2ccc3c(c2)OCO3)no1,-9%[44.1 µM]
COc1ccc(-c2nc3c(C)cccc3cc2CN2CC[C@@H](O)C2)cc1,-25%
COC(=O)CNC(=O)C1CCc2nnc(C3CCN(C(=O)c4ccccc4)CC3)n21 (stereo not given),15%
CN(Cc1ccco1)C(=O)c1ccc(-c2ccc(N3CCCCCC3)nc2)cc1,-19%
Cc1ccc(-n2nc(C(=O)N3CCN(c4ccccc4F)CC3)c(=O)n(C)c2=O)cc1,3%
O=C(C1CCCCC1)N(Cc1cccnc1)c1nc2ccc(Cl)cc2s1,3.2µM*
COc1ccc(NC(=O)c2ccc3c(c2)N(C)C2CCCCCN2C3=O)cc1F (stereo not given),i
O=S(=O)(c1ccc(C(F)(F)F)cc1)N1CC(c2nc(-c3ccncc3)no2)C1,-7%
CCN1C(=O)CCN(C(=O)c2cccc(C#N)c2)CC12CCOCC2,6%
CC(C)N1C[C@H](O)C[C@H]1c1nnc2n1CCN(C(=O)c1nccc3ccccc13)CC2,i
COc1ccc(O)c(CN2CCCC(Nc3ccc(F)cc3)C2)c1 (stereo not given),2.8µM*
COc1cncc(N2CC3(COCC(=O)N(Cc4cccc(OC(F)(F)F)c4)C3)C2)c1,i
CN1C(=O)C(c2ccccc2)CC12CCN(S(C)(=O)=O)CC2 (stereo not given),-7%
COc1ccccc1-c1nnc([C@H]2CCN(Cc3ccc(C(=O)O)cc3)C2)o1,i
O=C(NCc1ccc(-c2ccc(F)cc2)o1)C1CC(=O)N(Cc2cccnc2)C1 (stereo not given),-5%
SMILES,Pf Dd2 inh
N#Cc1cc2c(=O)n3ccccc3nc2n(-c2nnc(SCc3ccccc3)s2)c1=O,i
COc1ccccc1CC(=O)N[C@@H]1CN(C)C[C@H]1CN(C)C,0%
O=C(c1ccc(F)c(F)c1)N1CCC2(CC1)NC(=O)N(Cc1ccccc1)C2=O,-8%
CCCOc1ccc(C2c3c(-c4c(C)cc(C)cc4O)n[nH]c3C(=O)N2CCO)cc1 (stereo not given),i
COC(=O)c1ccc(OCC2c3cc(OC)c(OC)cc3CCN2C(=O)COc2ccc(Cl)cc2)cc1 (stereo not given),10µM*
CCCn1cc(CNC(=O)c2ccc(CC3CCCNC3)cc2)cn1 (stereo not given),i
O=C(c1ccoc1)N1CCC(N2C(=O)C(O)C23CCCCC3)CC1 (stereo not given),2%
Cc1noc(C)c1-c1cn(CCNS(=O)(=O)c2ccc(Cl)cc2)nn1,-21%
O=C(c1ccoc1)N1CCN(C(=O)c2nnn3c2COC(c2ccccc2)C3)CC1 (stereo not given),i
CSc1ccc(C2c3c(-c4ccccc4O)n[nH]c3C(=O)N2Cc2ccncc2)cc1 (stereo not given),13µM*
C1CC(COCCc2noc(C3CNC3)n2)CCO1,11µM*
CCc1nc(-c2c3n(c(=O)n(Cc4ccc(OC)cc4)c2=O)CCCC3)no1,i
COc1ccc(CNC(=O)C2(c3ccc(NC(C)=O)cc3)CCCCC2)cc1,-4%
CC(O)c1cc2n(n1)CCN(C(=O)C1(c3ccc(Cl)cc3)CCC1)C2 (stereo not given),-10%
O=C(NC1CC1)c1nc(-c2ccc(F)cc2)c2cnccn12,11µM*
Cn1ccnc1CN1C(=O)CO[C@H]2CN(C(=O)c3cnccn3)C[C@H]21,27%[44.1 µM]
O=C(Nc1nc2n(n1)C(c1ccc(F)cc1)C=C(c1ccccc1)N2)c1cccc([N+](=O)[O-])c1 (stereo not given),3.2µM*
COc1ccc(C(=O)N2CCn3c(nn(-c4ccncc4)c3=O)C2)cc1,9%
COCc1noc([C@@H]2CN(Cc3cccc(Cl)c3F)C[C@H]2C(N)=O)n1,23%
COc1ccc(CCNC(=O)C2CC(=O)N(c3n[nH]c4cccc(F)c34)C2)cc1OC (stereo not given),-1%
COCC(=O)N1CCC(Cc2nc(C3CCOCC3)no2)CC1,41%
O=C(N[C@H]1CCN2C(=O)c3cc(-c4ccccc4)ccc3NC(=O)[C@H]12)c1cnccn1,11µM*
O=C1NCCCCCCN(C(=O)Nc2ccccc2F)[C@H]2C[C@H](c3nc(-c4cccnc4)no3)C[C@@H]12,-7%
COCC1CN(C2CCC2)CC12CCN(C(=O)COc1cccc(C)c1)CC2 (stereo not given),5µM*
